A short description of this assay: enhancers of VCAM1 induction in HUVEC – imaging, triplicate retest, confirmation (AID 1034).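 Further: scaled per plate between unstimulated and TNFa-stimulated DMSO control wells.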 The following applies: HUVEC TNFa-stimulated VCAM-1 immunofluorescence imaging; at 2 µM; hits give high values.

The other results are listed elsewhere or left out. A number with no mark means an inactive call.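 How the source made its calls: active means activation above 30% in triplicate retests at 2 µM, then confirmed by visual review of the well images; inactive means the rest.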

Take `COC(=O)CN1C(=O)C2(C(C(=O)OC)=C(N)Oc3ccccc32)C2=C1CC(C)(C)CC2=O` (stereo unspecified): the activation was -16.1%.

The values above are taken from PubChem BioAssay AID1034 (Columbia University Molecular Screening Center, 2008).
